Measurements taken from PubChem BioAssay (NCATS).
Records with an inconclusive call do not appear. Calls of active or inactive are those of the source. The call rests on the fitted dose curve; in most records, active means well fitted curve in the direction sought with a large enough effect; inconclusive means small, poorly fitted or top-dose-only effect, or another doubt; inactive means no such curve, though single readings can be large; an effect the other way counts as inactive or inconclusive. *1 amine or outer side, *2 acyl side, *3 side chain or, on linkers, in order; H or OH if unused. Where a SMILES comes first, the peptide text is derived from it. Bridges are numbered along the chain shown (N, C = ends). [ ]: non-standard residue; d: D form. The star is where a group is joined. ξ: configuration not given here. ξhTyr(3S-OH,4S-OH,3'-OSO3H) = NC(C(=O)O)[C@H](O)[C@@H](O)c1ccc(O)c(OS(=O)(=O)O)c1; Orn(4R-OH,5R-OH) = O=C([C@H](C[C@@H](O)[C@@H](O)N[*:3])N[*:1])[*:2]; X2 = CCCCCOc1ccc(-c2cc(-c3ccc(C(=O)*)cc3)no2)cc1; X3 = C[C@H]1CN([*:1])C(C(=O)[*:2])[C@H]1O; ξGln(3R-OH) = NC(=O)C[C@@H](O)C(N)C(=O)O; ξPro(4R-OH) = O=C(O)C1C[C@@H](O)CN1; ξThr(3R) = C[C@@H](O)C(N)C(=O)O

Tests used:
[1] = tested on: CRL-7250; experiment: Cytotoxic Profiling of Annotated Libraries Using Quantitative High-Throughput Screening (AID 1296008); settings: Five cell lines viability, CellTiter-Glo ATP luminescence, 48-72 h; max response: hits give low values; further: nearly all actives have a fitted effect of over 60% in size; on max response: on the % scale 0 is the no-effect control and ±100 the full control effect
Outline: (§1)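 Compounds were pin-transferred onto cells and incubated 48 or 72 hr at 37 degree Celsius, 95% humidity. CellTiter-Glo was added, plates sat 10 min at room temperature, then ATP-coupled luminescence was imaged as the viability read-out.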

[2] = tested on: HEK293; experiment: as above; settings: Five cell lines viability, CellTiter-Glo ATP luminescence, 48-72 h; max response: hits give low values
Outline: as §1

[3] = tested on: HaCat; experiment: as above; settings: Five cell lines viability, CellTiter-Glo ATP luminescence, 48-72 h; max response: hits give low values
Outline: as §1

[4] = tested on: KB-3-1; experiment: as above; settings: Five cell lines viability, CellTiter-Glo ATP luminescence, 48-72 h; max response: hits give low values
Outline: as §1

[5] = tested on: NIH3T3; experiment: as above; settings: Five cell lines viability, CellTiter-Glo ATP luminescence, 48-72 h; max response: hits give low values
Outline: as §1

[6] = tested on: HACAT; experiment: qHTS assay to identify novel small-molecules to repurpose for Merkel cell carcinoma treatment (AID 1296009); settings: MCC and control cell lines, CellTiter-Glo viability, 72 h; at 44.8 µM (top of the series) unless noted; further: nearly all actives have a fitted effect of over 60% in size
Outline: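 Viability readout: ATP luminescence (CellTiter-Glo) after 72 hr drug exposure at 37 degree celsius. Dose-response format was 8 points for NPC and 11 points for MIPE; data normalized to in-plate controls.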

[7] = tested on: C33A; experiment: Primary qHTS to identify gynecologic anti-cancer compounds using libraries of approved drugs and bioactive compounds (AID 1345084); settings: Gynecologic cancer cell panel viability, ATPlite luminescence, 48 h; series mostly up to 57.5 µM; further: on the % scale 0 is the no-effect control and ±100 the full control effect; nearly all actives have a fitted effect of over 55% in size
Outline: (§2)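 ATP-based viability (ATPlite), 1,000 cells/well, 16 h pre-incubation, 48 h compound at 37 C, 5% CO2, 15 min RT before read.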

[8] = tested on: CAOV3; experiment: as above; settings: Gynecologic cancer cell panel viability, ATPlite luminescence, 48 h; series mostly up to 57.5 µM
Outline: as §2

[9] = tested on: CASKI; experiment: as above; settings: Gynecologic cancer cell panel viability, ATPlite luminescence, 48 h; series mostly up to 57.5 µM
Outline: as §2

[10] = tested on: Es-2; experiment: as above; settings: Gynecologic cancer cell panel viability, ATPlite luminescence, 48 h; series mostly up to 57.5 µM
Outline: as §2

[11] = tested on: HeLa; experiment: as above; settings: Gynecologic cancer cell panel viability, ATPlite luminescence, 48 h; series mostly up to 57.5 µM
Outline: as §2

[12] = tested on: Hek293T; experiment: as above; settings: Gynecologic cancer cell panel viability, ATPlite luminescence, 48 h, control line for the selectivity index; series mostly up to 57.5 µM
Outline: as §2

[13] = tested on: JEG-3; experiment: as above; settings: Gynecologic cancer cell panel viability, ATPlite luminescence, 48 h; series mostly up to 57.5 µM
Outline: as §2

CCCC(=O)Nc1cccc(NC(=O)c2ccccc2Br)c1
inactive: outcome [1] | max response [2] -4.38% | outcome [3] | max response [4] 8.7% | max response [5] 3.78% | outcome [6] | Potency [7] | Potency [8] | outcome [9] | Potency [10] | Potency [11] | Potency [12] | Potency [13]

CC12CC(c3ccoc3)OC(=O)C1CCC1(C)C2CCC(O)C1(C)O (stereo not drawn)
inactive: outcome [1] | max response [2] 0.137% | outcome [3] | max response [4] 6.59% | outcome [5] | outcome [6] | Potency [7] | outcome [9] | Potency [10] | Potency [11] | Potency [12] | Potency [13]

CC1OC(OC2C(OC(=O)[C@]34CCC(C)(C)C[C@H]3C3=CCC5[C@@]6(C)CC[C@H](OC7OC(C(=O)O)C(O)C(O)C7O)C(C)(C)C6CC[C@@]5(C)[C@]3(C)CC4O)OC(CO)C2O)C(O)C(O)C1OC1OCC(O)C(O)C1O (stereo partly drawn)
inactive: max response [1] 0.472% | max response [2] -8.42% | outcome [3] | max response [4] 8.03% | max response [5] -0.0675% | outcome [6] inactive [at 9.27 µM] | activity change, negative = cytotoxicity [7] 6.97% [at 11.6 µM] | activity change, negative = cytotoxicity [8] 0.294% [at 11.6 µM] | activity change, negative = cytotoxicity [9] 7.85% [at 11.6 µM] | activity change, negative = cytotoxicity [10] -0.633% [at 11.6 µM] | activity change, negative = cytotoxicity [11] 8.57% [at 11.6 µM] | activity change, negative = cytotoxicity [12] 3.77% [at 11.6 µM] | activity change, negative = cytotoxicity [13] 3.79% [at 11.6 µM]

CC(=O)O[C@H]1[C@H](O[C@H]2CC[C@]34C[C@]35CC[C@]3(C)[C@@H]([C@@]6(C)CC[C@@H](C(C)(C)O)O6)[C@@H](O)C[C@@]3(C)[C@@H]5C[C@H](O[C@@H]3O[C@H](CO)[C@@H](O)[C@H](O)[C@H]3O)[C@H]4C2(C)C)OC[C@@H](OC(C)=O)[C@@H]1O
inactive: max response [1] -0.709% | max response [2] -4% | outcome [3] | outcome [4] | max response [5] 1.91% | outcome [6] | Potency [7] | Potency [8] | outcome [9] | Potency [10] | Potency [11] | Potency [12] | Potency [13]

CCCCCOc1ccc(-c2cc(-c3ccc(C(=O)N[C@H]4C[C@@H](O)[C@@H](O)NC(=O)C5[C@@H](O)[C@@H](C)CN5C(=O)C([C@H](O)CC(N)=O)NC(=O)C([C@H](O)[C@@H](O)c5ccc(O)c(OS(=O)(=O)O)c5)NC(=O)C5C[C@@H](O)CN5C(=O)C([C@@H](C)O)NC4=O)cc3)no2)cc1 (stereo partly drawn) (X2-[Orn(4R-OH,5R-OH)][ξThr(3R)][ξPro(4R-OH)][ξhTyr(3S-OH,4S-OH,3'-OSO3H)][ξGln(3R-OH)][X3]; lactam 1-C)
inactive: outcome [1] | max response [2] -7.85% | outcome [3] | outcome [4] | max response [5] 3.77% | outcome [6] inactive [at 17.4 µM] | Potency [7] | Potency [8] | Potency [10] | Potency [11] | Potency [12] | Potency [13]

CC1CC(=O)C2C(O)(C1)CC(O)C13OC1c1c(O)cccc1C(=O)C23O (stereo not drawn)
inactive: outcome [1] | max response [2] -12.4% | outcome [3] | max response [4] 3.15% | outcome [5] | outcome [6] | Potency [7] | Potency [8] | outcome [9] | Potency [10] | Potency [11] | Potency [13]

Fc1ccccc1-c1nc2ccn(Cc3ccc(-c4ccc(C(F)(F)F)cc4C(F)(F)F)nn3)cc-2n1
inactive: max response [1] 1.68% | max response [2] -5.52% | outcome [3] | max response [4] -0.729% | max response [5] -4.04% | outcome [6] | Potency [7] | Potency [8] | outcome [9] | Potency [10] | Potency [11] | Potency [12] | Potency [13]

CSCC[C@H](NC(=O)[C@H](CO)NC(=O)[C@H](CCC(=O)O)NC(C)=O)C(=O)N[C@H](C=O)CC(=O)O (Ac-ESMD-aldehyde)
inactive: max response [1] 3.88% | max response [2] 0.953% | outcome [3] | max response [4] 2.69% | max response [5] -20.7% | outcome [6] inactive [at 9.27 µM] | activity change, negative = cytotoxicity [7] 13.1% [at 11.6 µM] | activity change, negative = cytotoxicity [8] 15.6% [at 11.6 µM] | activity change, negative = cytotoxicity [9] 18.4% [at 11.6 µM] | activity change, negative = cytotoxicity [10] 5.54% [at 11.6 µM] | activity change, negative = cytotoxicity [11] 13.1% [at 11.6 µM] | activity change, negative = cytotoxicity [12] 8.08% [at 11.6 µM] | activity change, negative = cytotoxicity [13] 19.7% [at 11.6 µM]

C=C1C(=O)O[C@@H]2/C=C(\C)CC/C=C(\C(=O)O[C@@H]3O[C@H](CO)[C@@H](O)[C@H](O)[C@H]3O)CC[C@@H]12
inactive: max response [1] 4.73% | max response [2] -0.494% | outcome [3] | max response [4] -8.71% | max response [5] -22.6% | outcome [6] inactive [at 17.4 µM] | Potency [7] | Potency [8] | Potency [10] | Potency [11] | Potency [13]

COc1c2c(c(C)c3c1C(=O)OC3)OC1(C)CC(O)C34OC(OC)(CC(O)C3(C)C1C2)OC4(C)C (stereo not drawn)
inactive: max response [1] 0.784% | max response [2] -15.9% | outcome [3] | max response [4] 4.03% | max response [5] 1.57% | outcome [6] inactive [at 17.4 µM] | Potency [7] | Potency [8] | outcome [9] | Potency [10] | Potency [11] | Potency [12] | Potency [13]

CC(=O)OC(C)C(C)(O)C(=O)O[C@@H]1CC[C@]2(C)CC(=O)C(=C(C)C)C[C@H]2[C@]1(C)OC(C)=O (stereo partly drawn)
inactive: max response [1] -0.377% | max response [2] 0.4% | outcome [3] | max response [4] 6.09% | max response [5] -1.04% | outcome [6] inactive [at 17.4 µM] | Potency [7] | Potency [8] | outcome [9] | Potency [10] | Potency [11] | Potency [12] | Potency [13]
